Sampled rows, rich in hits. Any-hit rate of the full collection: about 1.6%.
STAT1 inh: STAT1 signaling inhibitors, primary screen, cell-based, HTS, luciferase reporter; NIH 3T3 STAT1-luciferase reporter, IFN-gamma, luminescence; inhibition, % at 5.5 µM; 200,000 compounds, 0.35% hits;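 active = inhibition above a set limit, the mean inhibition across all tested compounds plus 3 SD, cut at about 34% in these data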;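 note: 0% = IFN-gamma with DMSO and 100% = IFN-gamma with 300 µM nifuroxazide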
C8 TRAIL sens: viability loss with TRAIL in NB7+C8 cells, primary screen, TRAIL sensitizer project, cell-based, ATPlite luminescence; inhibition (viability loss, TRAIL sensitization), % at 10 µM; 360,000 compounds, 1% hits;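 active = compounds causing at least 50% loss of cell viability in the single-dose screen, relative to plate controls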
Platelet DG rel: inhibitors of platelet dense granule secretion, primary screen, cell-based, MLPCN, human platelets; human platelet-rich plasma, SFLLRN dense granule ATP release, luminescence; inhibition, %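 (compounds screened at 7.5 µM in platelet-rich plasma)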; 300,000 compounds, 0.22% hits; AID 1663, 2009;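 active = mean replicate score, as percent of positive control, at or above 50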
STAT3 blocker: IL-6 driven STAT3 reporter inhibitors, primary screen, U3A cells, luciferase, luminescence, MLSCN library; 190,000 compounds, 0.89% hits; inhibition, % at 5.5 µM; AID 862, 2007; IL-6 STAT3-luciferase reporter; host cell line lacks STAT1;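 active = inhibition above the mean inhibition across all screened compounds plus 3 SD, cut at about 44% in these data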;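 note: 0% = DMSO only wells and 100% = 100 µM nifuroxazide control wells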
PPC-1+TRAIL kill: compounds killing PPC-1 cancer cells with TRAIL present, primary screen, TRAIL potentiator project, ATPLite luminescence, uHTS; PPC-1 cells + TRAIL, ATPLite viability luminescence; cell killing (% activity), % at 4 µM or 5 µM; 220,000 compounds, 0.41% hits; AID 1443, 2008;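 active = cell killing above 50% in the first pass at 4 µM, then a duplicate retest at 5 µM averaging 50% or more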;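 note: plate controls were cells with TRAIL plus DMSO for no effect and medium-only wells lacking cells for full effect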
Active calls of the source: *; nt = no result shown.

SMILES	STAT1 inh	C8 TRAIL sens	Platelet DG rel	STAT3 blocker	PPC-1+TRAIL kill
COn1c(SCc2cccc(Cl)c2)nc2ccccc2c1=O	8.8	55.8*	-12.0	8.6	10.8
O=C(/C=C/Nc1ccccc1C(F)(F)F)c1ccco1	0.2	58.7*	3.5	39.4	nt
Cc1cccnc1NC(=S)NC(=O)c1cccs1	-81.7	69.1*	-5.3	-49.5	29.3
c1ccc(-c2csc3ncnc(NCC4COc5ccccc5O4)c23)cc1 (centres undefined)	38.2*	40.9	6.3	83.5*	1.5
CCOC(=O)N1CCC(N2Cc3cccc(C(=O)Nc4cc(F)ccc4F)c3C2=O)CC1	-3.8	27.0	8.6	21.8	55.7*
C=C(C)Cn1c(N2CCN(c3ccc(OC)cc3)CC2)nc2c1c(=O)n(C)c(=O)n2C	32.1	2.3	14.5	24.5	11.8
CC(C)OC(=O)c1ccc(NCc2cc(O)ccc2O)cc1	nt	73.0*	nt	nt	nt
CN1C(=O)[C@@](O)(c2cn(C)c3ccccc23)c2cc(Br)ccc21	nt	1.8	nt	nt	nt
O=C(CCl)N(CCCNC(=O)C(F)(F)F)c1ccc([N+](=O)[O-])cc1	nt	94.7*	11.5	nt	20.9
O=C(Nc1ccc(N2CCCCC2)cc1)c1ccc([N+](=O)[O-])o1	nt	31.3	23.7	nt	nt
COc1ccccc1N=c1oc2cc(O)ccc2cc1C(=O)NCC1CCCO1 (centres undefined)	0.3	0.4	1.9	24.7	9.6
COc1ccc(C2=CCCCCC2)cc1OC	nt	-3.8	nt	nt	nt
O=C(c1ccc(Cl)cc1)C1CCCN(Cc2ccc(Oc3ncccn3)cc2)C1 (centres undefined)	11.8	-3.6	52.1*	14.4	18.0
CCCCc1c(-c2ccccc2OC)ncn1Cc1cccc(-c2ccccc2)c1	nt	25.2	nt	nt	nt
Cc1ccccc1NC(=O)COC(=O)c1ccc(S(=O)(=O)N2CCCC2)cc1	nt	0.5	nt	nt	nt
Cc1nc2ccc3nc(NC(=O)c4ccc5c(c4)OCCO5)sc3c2s1	-4.5	-2.0	-2.6	23.1	-5.0
O=S1(=O)CC(N2CCC(Cc3ccccc3)CC2)CN1CCc1ccccc1 (centres undefined)	nt	7.8	nt	nt	nt
CN(C)CCCN(C(=O)c1ccc(S(=O)(=O)N2CCc3ccccc3C2)cc1)c1nc2ccc(F)cc2s1	nt	84.8*	20.7	nt	nt
CCCC(C(=O)Nc1cccc(S(=O)(=O)N2CCCC2)c1)c1ccccc1 (centres undefined)	nt	3.2	-0.1	nt	nt
CC(CCc1ccccc1)NCc1cccc2ccccc12 (centres undefined)	nt	15.3	0.6	nt	nt
CCOc1ccccc1N1CC(C(=O)Nc2nccs2)CC1=O (centres undefined)	-3.0	-21.6	51.7*	9.5	-19.0
NC(=O)c1c(NC(=O)c2cccc(N3C(=O)CCC3=O)c2)sc2c1CCCCC2	nt	83.3*	26.6	nt	nt
CCCCNC(=O)c1ccc(Cn2c(=S)[nH]c3c([nH]c4ccc(OC)cc43)c2=O)cc1	2.2	70.4*	11.5	0.4	17.2
Clc1ccccc1-c1nc(-c2ccccc2)n[nH]1	-34.9	21.3	-9.9	-14.0	8.8
S=C(NCCSCc1ccc(Cl)cc1Cl)Nc1ccccc1	2.5	-6.9	nt	21.5	18.3
SMILES	STAT1 inh	C8 TRAIL sens	Platelet DG rel	STAT3 blocker	PPC-1+TRAIL kill
O=C(NCc1ccncc1)C1Cc2c(-c3ccccc3Oc3ccccc3)ccnc2O1 (centres undefined)	nt	-14.4	nt	nt	nt
O=c1c2ccccc2ncn1C1CCCCC1	-6.6	4.2	-1.0	-1.4	4.9
O=C(Nc1ccc(F)cc1)c1nc(S(=O)(=O)Cc2ccccc2)ncc1Cl	nt	92.3*	32.3	nt	nt
COc1ccc(Cl)cc1NC(=O)c1cc(S(=O)(=O)N2CCCC2)cn1C	nt	4.3	63.2*	nt	nt
COc1ccc(Nc2nc(C)cc(=O)[nH]2)cc1	6.2	1.3	-4.4	0.6	-13.5
COc1cc2[nH]c(-c3ccc(C)cc3)cc(=O)c2cc1OC	-7.5	-9.8	0.6	-11.0	10.9
Cn1c(=NC(=O)c2cccc([N+](=O)[O-])c2)sc2ccccc21	-76.2	56.6*	2.1	-40.7	-1.0
COc1ccc(NC(=O)CSc2nc3[nH]ncc3c(=O)n2-c2ccccc2OC)cc1OC	-1.5	-15.5	-2.7	7.2	70.8*
CCC(C)(C)c1ccc(OCCCC[n+]2ccccc2)c(C(C)(C)CC)c1	28.3	15.3	1.7	15.7	51.1*
O=C(Nc1ccc(N2CCN(Cc3ccccc3F)CC2)cc1)c1ccc([N+](=O)[O-])o1	nt	88.7*	-14.0	nt	nt
CC1(C(=O)NCCc2ccccc2)Cc2c(-c3ccc(C(N)=O)cc3)ccnc2O1 (centres undefined)	nt	17.4	nt	nt	nt
Clc1ccccc1C=NNc1ccccn1	nt	11.8	nt	nt	nt
O=C(Nc1ncc([N+](=O)[O-])s1)c1ccc2c(c1)OCO2	nt	67.5*	80.4*	nt	nt
N/C(=N\OC(=O)c1ccc(F)cc1)c1nonc1N	-23.7	4.4	3.0	0.1	-7.2
N/C(=N\N=C\c1ccc(O)cc1)c1nonc1N	-17.6	17.7	64.5*	32.8	5.5
C[C@H](NC(=O)C1CCN(C(=O)[C@@H]2CCCN2C(=O)OC(C)(C)C)CC1)C(=O)NCc1ccc(F)cc1	nt	13.8	nt	nt	nt
Cc1cc(C(=O)N2CCN(c3ccc([N+](=O)[O-])cc3)CC2)co1	nt	4.3	1.7	nt	nt
O=C(Cc1ccc2c(c1)OCCO2)Nc1cc(C(F)(F)F)ccc1N1CCOCC1	nt	14.8	nt	nt	nt
CC(=O)Nc1ccc(NC(=O)CSc2ccc(-c3ccc(-n4ccnc4)cc3)nn2)cc1	nt	27.5	4.9	nt	nt
Cc1c(C(=O)NC(=S)Nc2ccc(NC(=O)c3cccs3)cc2)oc2ccccc12	nt	20.7	9.4	nt	nt
Cn1nc(C(=O)Nc2nc3ccc(S(C)(=O)=O)cc3s2)ccc1=O	0.8	9.4	53.0*	8.9	18.2
CC1=C(C(=O)N(C)C)CC(CC(=O)NCCN2CCOCC2)C(=O)N1CCCN1CCCC1=O (centres undefined)	nt	54.8*	nt	nt	nt
c1ccc(CCCNc2ncnc3nc[nH]c23)cc1	0.8	5.1	10.2	11.3	7.6
O=c1c2[nH]c3ccccc3c2ncn1C1CCCCC1	-18.8	69.4*	-3.4	7.3	16.4
O=S(=O)(c1ccc2c(c1)C(=NO)c1cc(S(=O)(=O)N3CCCCC3)ccc1-2)N1CCCCC1	4.8	91.1*	-5.5	12.0	94.7*
SMILES	STAT1 inh	C8 TRAIL sens	Platelet DG rel	STAT3 blocker	PPC-1+TRAIL kill
CC(C)n1cnc2c(Nc3cccc(Cl)c3)nc(NCCCO)nc21	nt	29.0	-1.2	nt	27.7
O=C(Nc1ccc(Oc2ccccc2)cc1)c1ccc2sc([C@H]3C[C@H](O)[C@@H](CO)O3)nc2c1	nt	42.5	nt	nt	nt
O=C(O)c1ccc(-c2noc(-c3ccccc3F)n2)cc1	nt	-3.4	69.4*	nt	nt
COCCNC(=O)C1(C)CCCN(C(=O)c2ccc(C(=O)OC)cc2)C1 (centres undefined)	nt	2.4	nt	nt	nt
COc1cc2c(cc1OC)C(c1ccc3c(c1)Cc1ccccc1-3)OC(=O)C2 (centres undefined)	nt	-0.9	nt	nt	nt
O=C(NC(=O)c1ccccc1)Nc1ccccc1	nt	53.6*	3.1	nt	nt

Screening data: PubChem BioAssay, several laboratories
